Measured values reported in PubChem BioAssay (NCATS).
Records with an inconclusive call do not appear. Active and inactive are the calls of the source. The call rests on the fitted dose curve; in most records, active means well fitted inhibition curve with a large enough effect in the signal ratio, with a control signal flat (not every such curve was filed as active); inconclusive means small, poorly fitted or top-dose-only effect, or effect the other way, or a change in a side signal; inactive means no such curve, though single readings can be large or run the other way; the % refers to the signal ratio.

biological target: Peroxisome proliferator-activated receptor delta (Homo sapiens) (UniProt Q03181); experiment: qHTS assay for small molecule antagonists of peroxisome proliferator-activated receptor delta signaling (AID 588535); conditions: HEK293T PPARd-UAS-bla, beta-lactamase FRET ratio, 18 h; series mostly up to 76.7 µM
Sequence (Q03181 whole entry, looked up): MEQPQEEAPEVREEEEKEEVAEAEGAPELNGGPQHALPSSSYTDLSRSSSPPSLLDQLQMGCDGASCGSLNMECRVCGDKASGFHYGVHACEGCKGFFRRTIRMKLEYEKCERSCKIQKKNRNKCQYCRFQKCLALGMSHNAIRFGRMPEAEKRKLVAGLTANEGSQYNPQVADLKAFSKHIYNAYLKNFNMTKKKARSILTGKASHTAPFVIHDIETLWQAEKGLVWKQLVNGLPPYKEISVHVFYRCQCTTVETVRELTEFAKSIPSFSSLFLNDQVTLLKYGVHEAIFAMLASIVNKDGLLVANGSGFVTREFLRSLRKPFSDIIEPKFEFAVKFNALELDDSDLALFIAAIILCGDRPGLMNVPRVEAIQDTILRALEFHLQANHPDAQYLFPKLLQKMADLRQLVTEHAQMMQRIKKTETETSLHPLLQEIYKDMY
Source text: NIH Chemical Genomics Center [NCGC] U.S. Environmental Protection Agency [EPA] National Institutes of Environmental Health Sciences [NIEHS] National Toxicology Program [NTP] NCGC Assay Overview The Peroxisome proliferator-activated receptors (PPARs) are lipid-activated transcription factors of the nuclear receptor superfamily with three distinct subtypes namely PPAR alpha, PPAR delta (also called PPAR beta) and PPAR gamma. All these subtypes heterodimerizes with Retinoid X receptor (RXR) and have different physiological functions. […] This role of PPAR delta implicates the potential use of its ligands in the treatment of metabolic disorders.
NCGC Assay Protocol Summary Using a beta-lactamase reporter-gene under control Peroxisome Proliferator-Activated Receptor delta (PPAR-delta) response element, a cell-based assay [GeneBLAzer (PPAR-delta-UAS-bla assay developed by Invitrogen] was used to measure PPAR-delta ligands signaling. GeneBLAzer PPAR-delta-UAS-bla HEK293T cells were used with assay medium containing 2% charcoal/dextran FBS. The assay was performed in clear bottom black Greiner 1536-well plates. Library compounds were measured for their ability to inhibit the reporter gene activity. Compounds were screened in a titration series in 1536-well format. The fluorescence intensity (405 nm excitation, 460/530 nm emission) was measured using an EnVision plate reader. […] Concentration-response titration points for each compound were fitted to the Hill equation yielding concentrations of half-maximal inhibition (IC50) and maximal response (efficacy) values. qHTS protocol for PPAR-delta beta-lactamase assay in antagonist mode [Step] [Parameter] [Value] [Description] 1. Reagent; 5 uL; 4000 cells/well 2. Incubation; 37 C for 5 hrs 3. Compounds; 23 nL; 0.59 nM to 92 uM 4. […] Incubation; 37 C for 18 hrs 7. Detection reagent; 1 uL of CCF4-dye 8. Incubation; RT for 2 hrs 9. Detection; Fluorescence; Envision plate reader

How did the outcome turn out when O=P(OCCCl)(OCCCl)OCCCl was run?
The outcome was “inactive”.

Which outcome does the source give for CCCCCCCCCCCCCl here?
Its outcome is “inactive”.

Which outcome does the source give for O=NN1CCCCC1 here?
The outcome was “inactive”.

With O=C(O)CBr as the compound, how does the outcome read?
The outcome was “inactive”.

How did the outcome turn out when CC(C)(COCC1CO1)COCC1CO1 (stereo not given) was run?
The outcome was “inactive”.

With CCN(CC)CCO as the compound, how does the outcome read?
The outcome was “inactive”.

Cc1ccc(N)cc1C was tested. Which outcome did it give?
Its outcome is “inactive”.

For BrCCc1ccccc1, which outcome is on record?
The outcome was “inactive”.

Which outcome does the source give for Cc1cc(N=Nc2ccccc2C)ccc1N here?
Its outcome is “inactive”.

How did the outcome turn out when c1ccc(N=NNc2ccccc2)cc1 was run?
Its outcome is “inactive”.

With CC(C)(Cl)Cl as the compound, how does the outcome read?
The outcome was “inactive”.

Which outcome does the source give for COC(=O)c1ccccc1N here?
Its outcome is “inactive”.

Which outcome does the source give for CCCCOCC1CO1 (stereo not given) here?
The outcome was “inactive”.

CC(C)(C)OOC(=O)c1ccccc1 was tested. Which outcome did it give?
Its outcome is “inactive”.

Which outcome does the source give for CCNCC here?
The outcome was “inactive”.

With CC(C#N)CCC#N (stereo not given) as the compound, how does the outcome read?
The outcome was “inactive”.

Which outcome does the source give for c1ccc(C2CO2)cc1 (stereo not given) here?
Its outcome is “inactive”.

CCOP(=S)(OCC)Oc1nc(Cl)c(Cl)cc1Cl was tested. Which outcome did it give?
The outcome was “inactive”.

For Cl/C=C\Cl, which outcome is on record?
The outcome was “inactive”.

Nc1ccc(Oc2ccc(N)cc2)cc1 was tested. Which outcome did it give?
The outcome was “inactive”.

With ClCC(Cl)CCl as the compound, how does the outcome read?
The outcome was “inactive”.

How did the outcome turn out when ClC(Cl)Br was run?
Its outcome is “inactive”.

How did the outcome turn out when CCSC(=O)N1CCCCCC1 was run?
Its outcome is “inactive”.

CN(C)C(=O)Cl was tested. Which outcome did it give?
The outcome was “inactive”.

Which outcome does the source give for ClCc1ccccn1 here?
The outcome was “inactive”.

CCBr was tested. Which outcome did it give?
The outcome was “inactive”.

c1ccc(NNc2ccccc2)cc1 was tested. Which outcome did it give?
The outcome was “inactive”.

For C=CC(=O)OCC(CC)CCCC (stereo not given), which outcome is on record?
The outcome was “inactive”.

CCOP(=O)(OCC)OCC was tested. Which outcome did it give?
The outcome was “inactive”.

Nc1ncc([N+](=O)[O-])s1 was tested. Which outcome did it give?
The outcome was “inactive”.

For O=[N+]([O-])c1c(Cl)c(Cl)c(Cl)c(Cl)c1Cl, which outcome is on record?
Its outcome is “inactive”.

How did the outcome turn out when OCC(Cl)CCl (stereo not given) was run?
Its outcome is “inactive”.

For CC(C)(OOC(C)(C)c1ccccc1)c1ccccc1, which outcome is on record?
Its outcome is “inactive”.

CC(C)CON=O was tested. Which outcome did it give?
The outcome was “inactive”.

c1ccc(P(c2ccccc2)c2ccccc2)cc1 was tested. Which outcome did it give?
The outcome was “inactive”.

Which outcome does the source give for O=C(O)c1cccc(Cl)c1 here?
Its outcome is “inactive”.

Which outcome does the source give for Nc1cc(Cl)cc(C(=O)O)c1Cl here?
Its outcome is “inactive”.

For CCCCC(=O)Cl, which outcome is on record?
The outcome was “inactive”.

Which outcome does the source give for CC(C)(C)c1ccccc1O here?
Its outcome is “inactive”.

Nc1c(Cl)cc([N+](=O)[O-])cc1Cl was tested. Which outcome did it give?
The outcome was “inactive”.
